Test results reported in PubChem BioAssay (NCI).
About 79,000 compounds went through this panel and 15% of them were active in at least one assay; those are over-represented in the sample as a whole. Unmarked numbers belong to inactive results. The source made the active and inactive calls. Rule as the data show it: active = growth inhibition above about 70%; inactive = the rest.

Experiments:
[1] = NCI Yeast Anticancer Drug Screen. Data for the rad50 strain (AID 155);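 also: 0% = growth of vehicle-only cultures of the same strain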; conditions: S. cerevisiae rad50 strain growth inhibition; at 50.0 µM; hits give high values
Procedure, shortened: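 A DNA repair-deficient yeast mutant serves as the test organism; compound-induced growth inhibition is calculated against vehicle-treated cells.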

[2] = NCI Yeast Anticancer Drug Screen. Data for the mec2-1 strain (AID 157); conditions: S. cerevisiae mec2-1 strain, at 50.0 µM, hits give high values
Procedure, shortened: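 mec2-1 yeast strain, carrying an alteration in DNA damage repair or cell cycle control, was exposed to compounds; growth inhibition was measured relative to vehicle-treated controls.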

[3] = NCI Yeast Anticancer Drug Screen. Data for the sgs1 mgt1 strain (AID 161);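 also: 0% = growth of cultures given vehicle only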; conditions: S. cerevisiae sgs1 mgt1 strain, at 50.0 µM, hits give high values
Procedure, shortened: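 Growth of a repair-deficient yeast mutant was monitored after compound treatment and expressed as inhibition relative to vehicle-treated cultures.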

[4] = NCI Yeast Anticancer Drug Screen. Data for the cln2 rad14 strain (AID 165);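 also: 0% = growth equal to vehicle treated cultures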; conditions: S. cerevisiae cln2 rad14 strain, at 50.0 µM, hits give high values
Procedure, shortened: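 Yeast carrying cln2 and rad14 alterations (cell cycle control and DNA damage repair) were exposed to compounds. Growth inhibition was measured against vehicle-treated controls.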

[5] = NCI Yeast Anticancer Drug Screen. Data for the bub3 strain (AID 167); conditions: S. cerevisiae bub3 mutant strain, at 50.0 µM, hits give high values
Procedure, shortened: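 Inhibition values come from growth of compound-treated mutant yeast normalised to vehicle-treated controls.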

[6] = NCI Yeast Anticancer Drug Screen. Data for the mlh1 rad18 strain (AID 175); conditions: S. cerevisiae mlh1 rad18 strain growth inhibition; at 50.0 µM; hits give high values
Procedure, shortened: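 Growth inhibition of the yeast strain was measured after compound exposure and expressed relative to vehicle-treated controls. The strain carries defined defects in DNA damage repair.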

Structure (SMILES)	growth inhibition [1]	growth inhibition [2]	growth inhibition [3]	growth inhibition [4]	growth inhibition [5]	growth inhibition [6]
CC(=O)Nc1ccc(S(=O)(=O)N/N=C/C(=O)O)cc1	-15.6%	-32.4%	-40%	-22.4%	5.4%	-16.6%
Cc1ccc2[nH]c(-c3ccccc3)cc2c1	-1.85%	-21.6%	-10.6%	-27.8%	-8.15%	-9.8%
OC1C=COC2COC(c3ccccc3)OC12 (configuration not stated)	4.1%	-8.95%	6.1%	-21.1%	-5.4%	10.2%
Cc1cccc2c1NC(=O)C2=O	21.6%	8.4%	-2.8%	15.7%	-0.65%	13.5%
OCCCNc1nc2cc(Br)ccc2c2ccc(Br)cc12	47.6%	4.75%	23.9%	-3.65%	0.1%	19.1%
COC1=CC(=C(C#N)C(=Nc2ccccc2)SC)C=C(OC)C1=O	34.1%	19.1%	48.9%	15.3%	20.6%	43.6%
Cc1cc(C)c(-c2c(C)cc(C)c([N+](=O)[O-])c2C)c(C)c1N	98.1% (active)	98.8% (active)	98.4% (active)	96.5% (active)	97.2% (active)	97.8% (active)
S=C(N1CCN(c2ccc(Cl)c(Cl)c2)CC1)N1CCN(c2ccc(Cl)c(Cl)c2)CC1	7.8%	22.2%	27.9%	12%	5.55%	20.2%
C=CCN1C(=O)/C(=C/c2ccc(OCC(=O)O)cc2)SC1=S	5.7%	-11.2%	0.05%	-46.6%	-1%	-13.8%
C=C(C)C(=O)O[C@H]1C/C(CO)=C/CCC(=C)C(OC(C)=O)[C@H]2OC(=O)C(=C)[C@H]12 (some centres not stated)	10.4%	36.8%	-0.9%	6.85%	-21.9%	-20.2%
CCCCOC(=O)COc1ccc(OC)cc1	-4.5%	-22.1%	-13.3%	-34.6%	3.45%	6.2%
CC(=O)Nc1ccc2c(c1)N(O)C(=O)C2(C)C	7.9%	6.3%	11.4%	-36.1%	5.5%	-0.6%
CCCN(CCC)NC(=O)c1ccc(N=NN(C)C)cc1	0.15%	32.8%	8.4%	-5.3%	39.9%	21%
COC(=O)CCC(=O)Nc1ccc(Cl)cc1C	-22.8%	-9.45%	-19.9%	-6.5%	-60%	-21.2%
Cn1ccc2c([N+](=O)[O-])cccc2c1=O	4.1%	2%	2.55%	-45.9%	-25.4%	4.35%
CCCCCN(CCCCC)CC(O)c1ccc2cc3c(nc2c1)CCCC3 (configuration not stated)	6.2%	10.2%	26.9%	5.25%	-7.2%	1.5%

Structure (SMILES)	growth inhibition [1]	growth inhibition [2]	growth inhibition [3]	growth inhibition [4]	growth inhibition [5]	growth inhibition [6]
Cc1nc(N)[nH]c(=O)c1CCCN=Cc1ccccc1	8.5%	56.5%	2.8%	18.5%	92.2% (active)	51.1%
Cc1cc(C)c(C(=O)c2ccccc2C(=O)c2ccccc2)c(C)c1	20.5%	-5.55%	17.2%	20.2%	20.6%	11.5%
Fc1ccc(C2=NOC3COC4C=CC=CC4OCC23)cc1 (configuration not stated)	-29.2%	-34.9%	-22.9%	-9.15%	-45.1%	-42.2%
COc1nc(NC2OCC(O)C(O)C2O)c(NC2OCC(O)C(O)C2O)c(=O)n1C (configuration not stated)	-7.5%	-1.7%	-11.6%	22.5%	-31.1%	-12.2%
CN(C)C=Nc1ccn(C2CC(F)C(CO)O2)c(=O)n1 (configuration not stated)	4.55%	13.2%	-22.4%	-7.85%	8.8%	13%
CNC(=O)c1ccccc1C	-1.15%	-6%	-6.9%	-33.3%	6.55%	0.35%
O=C(O)c1cc2c(c3c1CCCC3)CCC1CCCC21 (configuration not stated)	13.2%	26.4%	33.4%	-6.25%	20.8%	27.9%
Nc1nc2nc(N=Nc3ccccc3)[nH]c2c(=O)[nH]1	21.5%	-1.9%	8.3%	9.25%	5.45%	8.9%
OC1OCc2cc3ccccc3cc21 (configuration not stated)	21.4%	-0.95%	-8.35%	3.6%	-7.8%	3.65%
Nc1nc2nc[n-]c2c(=O)[nH]1.[NH2-].[NH2-].[NH2-].[NH2-].[NH2-].[Ru+6]	20.6%	4.55%	4.9%	2.5%	-5.8%	-4.9%
CC(C)c1cc(C(C)C)c(Cc2c(C(C)C)cc(C(C)C)cc2C(C)C)c(C(C)C)c1	15%	14.2%	0.3%	0.55%	-2%	20.3%
NC(=S)N=Nc1c(O)[nH]c2ccccc12	12.8%	-9.8%	-5.9%	4.85%	9.95%	6.55%
O=C(N/N=C/c1ccc(O)cc1)c1ccccc1NC(=O)C1CC1	3.25%	23.7%	18.9%	2.55%	-0.85%	-21.1%
Cc1cc2c(cc1Cl)SC(NNC(=O)c1ccccc1)=NS2(=O)=O	-44.9%	-31.7%	-43.8%	-42.2%	-31.1%	-38.2%
CCOC(CCC#N)c1ccc(C)cc1 (configuration not stated)	10.2%	5.65%	34.1%	25.2%	0.8%	22.3%
COC(=O)c1nn2c(=O)n(C(C)=O)c3ccccc3c2c1C(=O)OC	27.2%	4.85%	9.65%	15.8%	8.5%	24.6%
